# Data published in ChEMBL document CHEMBL1961873, “Compounds: GSK PKIS; Assays: Nanosyn kinase panel” (2012).
# Columns and labels:
# [1] = target: Protein kinase C gamma type (Homo sapiens) (UniProt P05129); conditions: at 1 µM;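 also: each value is an averaged percent inhibition of the enzyme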
# [2] = target: T1, Protein kinase C iota type (Homo sapiens) (UniProt P41743); conditions: at 0.1 µM
# T1 sequence (whole entry): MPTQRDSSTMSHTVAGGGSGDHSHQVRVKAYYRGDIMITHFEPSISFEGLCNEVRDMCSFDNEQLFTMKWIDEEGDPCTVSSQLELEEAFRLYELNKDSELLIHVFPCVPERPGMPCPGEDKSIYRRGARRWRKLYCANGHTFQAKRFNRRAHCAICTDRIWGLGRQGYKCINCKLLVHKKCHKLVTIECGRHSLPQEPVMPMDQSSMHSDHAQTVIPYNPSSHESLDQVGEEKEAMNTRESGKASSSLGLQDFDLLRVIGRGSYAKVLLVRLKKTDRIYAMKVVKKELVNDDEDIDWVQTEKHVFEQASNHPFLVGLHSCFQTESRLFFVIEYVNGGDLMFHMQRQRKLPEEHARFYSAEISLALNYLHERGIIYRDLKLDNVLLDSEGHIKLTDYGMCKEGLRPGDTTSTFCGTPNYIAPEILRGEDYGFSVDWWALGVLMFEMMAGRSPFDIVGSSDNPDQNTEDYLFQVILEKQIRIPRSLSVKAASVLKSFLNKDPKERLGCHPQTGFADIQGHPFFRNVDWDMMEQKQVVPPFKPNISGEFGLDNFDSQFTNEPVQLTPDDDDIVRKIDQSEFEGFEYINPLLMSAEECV
# [3] = target: T1, Protein kinase C iota type (Homo sapiens); conditions: at 1 µM
# [4] = target: Protein kinase C theta type (Homo sapiens) (UniProt Q04759); conditions: at 0.1 µM
# Chain of Protein kinase C theta type (Homo sapiens) (Q04759 whole entry, looked up): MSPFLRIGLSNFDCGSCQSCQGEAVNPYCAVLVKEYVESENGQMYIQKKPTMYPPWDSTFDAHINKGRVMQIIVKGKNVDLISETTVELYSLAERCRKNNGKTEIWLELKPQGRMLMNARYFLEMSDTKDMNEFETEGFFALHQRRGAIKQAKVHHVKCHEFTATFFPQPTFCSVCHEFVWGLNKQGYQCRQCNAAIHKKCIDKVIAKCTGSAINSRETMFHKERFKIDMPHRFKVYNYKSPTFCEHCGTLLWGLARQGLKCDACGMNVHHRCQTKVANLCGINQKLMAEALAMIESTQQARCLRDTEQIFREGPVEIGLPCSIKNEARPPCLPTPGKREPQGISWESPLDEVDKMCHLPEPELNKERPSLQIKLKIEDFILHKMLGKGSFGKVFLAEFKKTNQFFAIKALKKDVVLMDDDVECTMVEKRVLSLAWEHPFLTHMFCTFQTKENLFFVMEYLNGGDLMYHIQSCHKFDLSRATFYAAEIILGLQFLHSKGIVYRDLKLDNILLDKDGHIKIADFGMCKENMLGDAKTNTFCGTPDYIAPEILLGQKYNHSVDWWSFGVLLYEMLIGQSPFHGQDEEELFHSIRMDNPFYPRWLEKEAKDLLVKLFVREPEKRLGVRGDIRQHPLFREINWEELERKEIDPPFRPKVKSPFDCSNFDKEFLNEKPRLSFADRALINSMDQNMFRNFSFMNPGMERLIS
# [5] = target: Protein kinase C theta type (Homo sapiens) (UniProt Q04759); conditions: at 1 µM
# [6] = target: Protein kinase C beta type (Homo sapiens) (UniProt P05771); conditions: at 0.1 µM
# Chain of Protein kinase C beta type (Homo sapiens) (P05771 2-671 limits assumed): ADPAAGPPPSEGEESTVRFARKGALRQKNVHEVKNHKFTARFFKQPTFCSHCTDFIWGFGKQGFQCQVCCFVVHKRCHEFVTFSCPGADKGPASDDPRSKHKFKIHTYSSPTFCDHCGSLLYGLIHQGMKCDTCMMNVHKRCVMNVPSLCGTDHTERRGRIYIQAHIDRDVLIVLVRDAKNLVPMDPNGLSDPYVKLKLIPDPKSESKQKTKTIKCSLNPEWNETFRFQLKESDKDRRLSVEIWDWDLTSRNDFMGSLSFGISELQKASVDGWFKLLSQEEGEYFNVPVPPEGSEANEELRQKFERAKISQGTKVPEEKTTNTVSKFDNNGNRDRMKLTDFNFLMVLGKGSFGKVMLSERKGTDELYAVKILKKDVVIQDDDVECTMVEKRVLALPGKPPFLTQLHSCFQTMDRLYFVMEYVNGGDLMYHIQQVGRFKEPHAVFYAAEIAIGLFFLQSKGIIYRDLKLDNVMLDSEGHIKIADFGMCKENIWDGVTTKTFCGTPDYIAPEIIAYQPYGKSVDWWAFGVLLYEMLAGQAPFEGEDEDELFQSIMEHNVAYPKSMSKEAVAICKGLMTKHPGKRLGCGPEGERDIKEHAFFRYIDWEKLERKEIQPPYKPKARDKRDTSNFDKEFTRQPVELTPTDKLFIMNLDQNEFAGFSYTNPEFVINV
# [7] = target: Protein kinase C beta type (Homo sapiens) (UniProt P05771); conditions: at 1 µM
# [8] = target: T2, Serine/threonine-protein kinase D1 (Homo sapiens) (UniProt Q15139); conditions: at 0.1 µM
# T2 sequence (whole entry): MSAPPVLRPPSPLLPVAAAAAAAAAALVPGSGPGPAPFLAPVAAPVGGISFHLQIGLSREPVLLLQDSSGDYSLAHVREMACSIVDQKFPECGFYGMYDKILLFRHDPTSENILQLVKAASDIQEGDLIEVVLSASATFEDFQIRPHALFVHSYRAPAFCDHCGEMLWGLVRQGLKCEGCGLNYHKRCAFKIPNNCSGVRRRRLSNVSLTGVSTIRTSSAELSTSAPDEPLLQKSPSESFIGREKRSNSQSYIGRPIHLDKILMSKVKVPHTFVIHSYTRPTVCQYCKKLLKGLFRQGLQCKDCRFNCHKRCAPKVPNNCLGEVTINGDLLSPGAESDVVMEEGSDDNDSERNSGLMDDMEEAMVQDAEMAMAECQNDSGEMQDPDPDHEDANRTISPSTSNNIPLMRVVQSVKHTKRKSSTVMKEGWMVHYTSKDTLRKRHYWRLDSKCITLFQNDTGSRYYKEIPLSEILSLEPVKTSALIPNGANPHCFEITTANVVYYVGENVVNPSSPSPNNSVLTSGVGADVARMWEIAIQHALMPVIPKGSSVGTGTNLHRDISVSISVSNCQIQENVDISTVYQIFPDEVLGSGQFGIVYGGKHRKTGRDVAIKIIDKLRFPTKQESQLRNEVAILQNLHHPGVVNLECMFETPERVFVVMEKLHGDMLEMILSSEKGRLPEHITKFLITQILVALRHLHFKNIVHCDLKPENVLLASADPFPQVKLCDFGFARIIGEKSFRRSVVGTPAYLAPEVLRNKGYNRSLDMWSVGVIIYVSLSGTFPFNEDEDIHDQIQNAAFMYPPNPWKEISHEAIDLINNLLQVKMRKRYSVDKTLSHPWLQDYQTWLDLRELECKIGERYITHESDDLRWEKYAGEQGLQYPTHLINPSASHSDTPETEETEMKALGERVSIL
# [9] = target: T2, Serine/threonine-protein kinase D1 (Homo sapiens); conditions: at 1 µM
# [10] = target: T3, Serine/threonine-protein kinase D2 (Homo sapiens) (UniProt Q9BZL6); conditions: at 0.1 µM
# T3 sequence (whole entry): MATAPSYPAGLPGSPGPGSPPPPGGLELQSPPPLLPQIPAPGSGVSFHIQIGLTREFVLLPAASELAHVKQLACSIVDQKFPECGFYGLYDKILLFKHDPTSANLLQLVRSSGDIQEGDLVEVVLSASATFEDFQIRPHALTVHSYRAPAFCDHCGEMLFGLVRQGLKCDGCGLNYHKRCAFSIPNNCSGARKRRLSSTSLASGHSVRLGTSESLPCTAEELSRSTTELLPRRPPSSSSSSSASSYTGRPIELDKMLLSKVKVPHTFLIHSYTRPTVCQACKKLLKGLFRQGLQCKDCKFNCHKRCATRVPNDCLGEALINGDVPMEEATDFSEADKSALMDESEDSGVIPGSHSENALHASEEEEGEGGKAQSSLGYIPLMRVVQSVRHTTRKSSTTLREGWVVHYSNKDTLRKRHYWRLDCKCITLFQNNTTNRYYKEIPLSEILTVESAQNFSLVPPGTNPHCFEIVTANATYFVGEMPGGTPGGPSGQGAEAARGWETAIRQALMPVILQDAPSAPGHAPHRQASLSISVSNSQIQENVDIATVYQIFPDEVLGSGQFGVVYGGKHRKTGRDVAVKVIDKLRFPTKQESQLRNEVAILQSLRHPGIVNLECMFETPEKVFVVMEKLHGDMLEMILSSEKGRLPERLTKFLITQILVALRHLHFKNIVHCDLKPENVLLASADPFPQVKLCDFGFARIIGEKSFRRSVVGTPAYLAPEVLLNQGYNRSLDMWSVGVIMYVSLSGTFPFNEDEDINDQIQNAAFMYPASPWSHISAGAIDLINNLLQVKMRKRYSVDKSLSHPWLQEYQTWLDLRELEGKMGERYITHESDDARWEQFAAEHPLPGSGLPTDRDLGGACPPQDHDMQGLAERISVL
# [11] = target: T3, Serine/threonine-protein kinase D2 (Homo sapiens); conditions: at 1 µM
# [12] = target: T4, Serine/threonine-protein kinase D3 (Homo sapiens) (UniProt O94806); conditions: at 0.1 µM
# T4 sequence (whole entry): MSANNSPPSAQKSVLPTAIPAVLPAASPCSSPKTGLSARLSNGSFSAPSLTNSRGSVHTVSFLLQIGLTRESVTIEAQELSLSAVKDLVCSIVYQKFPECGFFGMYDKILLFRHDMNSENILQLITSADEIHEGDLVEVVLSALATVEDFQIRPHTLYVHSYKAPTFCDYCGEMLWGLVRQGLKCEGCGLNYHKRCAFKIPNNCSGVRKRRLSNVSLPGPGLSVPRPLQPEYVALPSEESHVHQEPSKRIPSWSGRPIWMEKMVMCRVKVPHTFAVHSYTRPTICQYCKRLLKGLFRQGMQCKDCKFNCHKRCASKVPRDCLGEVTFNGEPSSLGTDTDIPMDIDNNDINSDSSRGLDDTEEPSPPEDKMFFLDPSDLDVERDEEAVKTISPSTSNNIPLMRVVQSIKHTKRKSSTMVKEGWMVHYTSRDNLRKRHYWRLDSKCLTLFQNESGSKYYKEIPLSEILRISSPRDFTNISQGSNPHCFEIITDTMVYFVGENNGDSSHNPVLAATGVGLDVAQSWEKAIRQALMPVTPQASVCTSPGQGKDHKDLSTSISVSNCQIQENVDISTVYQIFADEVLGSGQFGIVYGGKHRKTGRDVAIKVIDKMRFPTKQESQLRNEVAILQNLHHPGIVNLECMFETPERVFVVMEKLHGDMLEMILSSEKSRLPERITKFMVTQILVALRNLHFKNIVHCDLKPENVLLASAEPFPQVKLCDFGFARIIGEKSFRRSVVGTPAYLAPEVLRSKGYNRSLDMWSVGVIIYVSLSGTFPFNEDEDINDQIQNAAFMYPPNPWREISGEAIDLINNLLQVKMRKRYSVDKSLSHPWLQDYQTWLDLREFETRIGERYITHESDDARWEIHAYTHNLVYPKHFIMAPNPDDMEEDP
# [13] = target: T4, Serine/threonine-protein kinase D3 (Homo sapiens); conditions: at 1 µM
# [14] = target: T5, cGMP-dependent protein kinase 1 (Homo sapiens) (UniProt Q13976); conditions: at 0.1 µM
# T5 sequence (whole entry): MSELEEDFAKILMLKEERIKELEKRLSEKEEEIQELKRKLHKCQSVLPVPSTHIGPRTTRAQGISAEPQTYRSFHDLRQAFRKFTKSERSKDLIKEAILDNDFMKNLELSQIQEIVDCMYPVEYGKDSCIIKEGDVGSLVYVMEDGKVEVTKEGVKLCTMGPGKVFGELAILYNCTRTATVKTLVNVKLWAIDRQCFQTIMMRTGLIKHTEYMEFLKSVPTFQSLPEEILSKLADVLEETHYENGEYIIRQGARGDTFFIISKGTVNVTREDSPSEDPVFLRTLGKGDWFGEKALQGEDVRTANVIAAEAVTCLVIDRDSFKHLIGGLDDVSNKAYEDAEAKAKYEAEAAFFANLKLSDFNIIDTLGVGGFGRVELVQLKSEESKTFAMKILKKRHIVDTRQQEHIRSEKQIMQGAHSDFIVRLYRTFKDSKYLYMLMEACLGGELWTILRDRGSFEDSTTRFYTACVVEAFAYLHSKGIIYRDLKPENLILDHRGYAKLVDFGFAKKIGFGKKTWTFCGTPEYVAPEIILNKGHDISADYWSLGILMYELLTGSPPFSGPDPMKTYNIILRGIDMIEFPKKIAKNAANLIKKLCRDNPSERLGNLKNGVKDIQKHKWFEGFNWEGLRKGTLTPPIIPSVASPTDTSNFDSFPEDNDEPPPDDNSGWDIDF
# [15] = target: T5, cGMP-dependent protein kinase 1 (Homo sapiens); conditions: at 1 µM
# [16] = target: T6, cGMP-dependent protein kinase 2 (Homo sapiens) (UniProt Q13237); conditions: at 0.1 µM
# T6 sequence (whole entry): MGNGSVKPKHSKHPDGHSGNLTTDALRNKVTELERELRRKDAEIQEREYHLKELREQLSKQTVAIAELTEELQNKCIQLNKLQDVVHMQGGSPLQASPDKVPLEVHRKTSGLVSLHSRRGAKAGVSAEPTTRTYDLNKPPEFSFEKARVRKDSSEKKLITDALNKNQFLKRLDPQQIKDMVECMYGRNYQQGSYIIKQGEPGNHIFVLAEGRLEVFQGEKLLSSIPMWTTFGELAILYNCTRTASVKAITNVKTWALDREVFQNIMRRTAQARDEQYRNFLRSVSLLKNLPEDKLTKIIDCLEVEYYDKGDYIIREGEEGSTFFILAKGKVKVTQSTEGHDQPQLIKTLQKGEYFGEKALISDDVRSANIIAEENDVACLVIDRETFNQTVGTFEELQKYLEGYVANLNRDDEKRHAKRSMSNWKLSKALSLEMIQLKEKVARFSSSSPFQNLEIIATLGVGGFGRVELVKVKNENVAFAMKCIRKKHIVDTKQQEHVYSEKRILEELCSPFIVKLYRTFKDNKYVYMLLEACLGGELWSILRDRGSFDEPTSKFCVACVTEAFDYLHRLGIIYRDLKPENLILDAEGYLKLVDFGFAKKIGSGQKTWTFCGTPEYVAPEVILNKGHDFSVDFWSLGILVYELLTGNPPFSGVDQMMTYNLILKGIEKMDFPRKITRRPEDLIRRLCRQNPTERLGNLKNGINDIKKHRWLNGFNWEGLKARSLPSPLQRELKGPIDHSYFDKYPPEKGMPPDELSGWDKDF
# [17] = target: T6, cGMP-dependent protein kinase 2 (Homo sapiens); conditions: at 1 µM
# [18] = target: T7, cAMP-dependent protein kinase catalytic subunit PRKX (Homo sapiens) (UniProt P51817); conditions: at 0.1 µM
# T7 sequence (whole entry): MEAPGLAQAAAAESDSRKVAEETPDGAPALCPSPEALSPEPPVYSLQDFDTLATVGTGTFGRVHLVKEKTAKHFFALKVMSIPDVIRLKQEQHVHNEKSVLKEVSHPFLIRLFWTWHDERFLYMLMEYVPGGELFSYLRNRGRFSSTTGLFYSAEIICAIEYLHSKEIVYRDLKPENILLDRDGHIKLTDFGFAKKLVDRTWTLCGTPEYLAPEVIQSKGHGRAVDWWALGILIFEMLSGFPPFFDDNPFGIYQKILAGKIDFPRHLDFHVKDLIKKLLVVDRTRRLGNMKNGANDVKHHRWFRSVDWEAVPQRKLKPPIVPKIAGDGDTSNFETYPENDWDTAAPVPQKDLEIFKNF
# [19] = target: T7, cAMP-dependent protein kinase catalytic subunit PRKX (Homo sapiens); conditions: at 1 µM
# [20] = target: Rho-associated protein kinase 1 (Homo sapiens) (UniProt Q13464); conditions: at 0.1 µM;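 also: values are mean percent inhibition of ROCK1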
# Chain of Rho-associated protein kinase 1 (Homo sapiens) (Q13464 2-1354 limits assumed): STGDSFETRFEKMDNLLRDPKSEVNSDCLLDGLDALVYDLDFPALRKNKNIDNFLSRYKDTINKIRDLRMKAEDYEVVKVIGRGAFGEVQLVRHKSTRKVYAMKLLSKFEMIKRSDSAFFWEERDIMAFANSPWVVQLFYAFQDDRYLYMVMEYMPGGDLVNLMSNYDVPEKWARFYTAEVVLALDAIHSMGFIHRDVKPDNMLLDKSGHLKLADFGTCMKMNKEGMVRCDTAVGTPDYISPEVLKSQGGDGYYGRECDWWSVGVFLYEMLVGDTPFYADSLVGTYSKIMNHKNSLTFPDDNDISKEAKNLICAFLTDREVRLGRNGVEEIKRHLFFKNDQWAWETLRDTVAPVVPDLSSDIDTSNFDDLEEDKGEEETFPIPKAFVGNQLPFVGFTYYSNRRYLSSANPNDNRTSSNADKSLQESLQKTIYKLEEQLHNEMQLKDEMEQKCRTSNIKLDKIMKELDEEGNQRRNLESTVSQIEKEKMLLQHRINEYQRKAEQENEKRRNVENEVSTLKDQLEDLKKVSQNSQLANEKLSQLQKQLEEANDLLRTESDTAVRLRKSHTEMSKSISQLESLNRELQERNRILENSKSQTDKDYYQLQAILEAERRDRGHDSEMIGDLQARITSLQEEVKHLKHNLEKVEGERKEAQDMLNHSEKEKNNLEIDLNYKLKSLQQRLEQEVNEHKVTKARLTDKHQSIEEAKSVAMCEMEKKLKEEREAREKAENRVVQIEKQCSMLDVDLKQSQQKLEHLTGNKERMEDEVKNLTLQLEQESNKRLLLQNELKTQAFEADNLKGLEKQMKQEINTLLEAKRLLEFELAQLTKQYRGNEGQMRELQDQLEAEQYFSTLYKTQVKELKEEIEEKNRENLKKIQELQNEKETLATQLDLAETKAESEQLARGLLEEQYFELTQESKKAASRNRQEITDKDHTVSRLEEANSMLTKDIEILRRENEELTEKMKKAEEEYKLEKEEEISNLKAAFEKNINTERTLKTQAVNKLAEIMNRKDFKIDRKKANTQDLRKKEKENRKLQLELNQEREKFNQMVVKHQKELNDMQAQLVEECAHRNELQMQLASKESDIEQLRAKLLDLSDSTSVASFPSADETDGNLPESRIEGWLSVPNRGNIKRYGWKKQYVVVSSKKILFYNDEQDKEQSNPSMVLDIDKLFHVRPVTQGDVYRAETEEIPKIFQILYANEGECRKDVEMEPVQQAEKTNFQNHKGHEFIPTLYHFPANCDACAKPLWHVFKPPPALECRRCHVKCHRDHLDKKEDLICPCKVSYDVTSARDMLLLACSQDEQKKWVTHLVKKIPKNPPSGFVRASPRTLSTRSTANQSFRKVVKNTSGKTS
smiles,measurement,setting,value
COc1cccc(-n2ncc3c(N/N=C/c4ccc(S(C)(=O)=O)cc4)ncnc32)c1,inhibition,[1],3.18%
same,inhibition,[2],2.06%
same,inhibition,[3],0.98%
same,inhibition,[4],-0.11%
same,inhibition,[5],1.19%
same,inhibition,[6],2.19%
same,inhibition,[7],13.3%
same,inhibition,[8],-2.12%
same,inhibition,[9],-1.45%
same,inhibition,[10],-2.64%
same,inhibition,[11],-2.8%
same,inhibition,[12],-6.98%
same,inhibition,[13],-2.38%
same,inhibition,[14],1.11%
same,inhibition,[15],1.69%
same,inhibition,[16],1.59%
same,inhibition,[17],1.79%
same,inhibition,[18],1.68%
same,inhibition,[19],1.61%
same,inhibition,[20],0.21%
